# Data published in PubChem BioAssay (Tox21).
# Several values for one entry are separate records, joined by “and”; a condition that tells them apart may be missing. Equal entries are not always repeated. Results filed as inconclusive are left out. Where a call stands in place of a potency, no number is given. More than one record can exist for a structure, and the calls need not agree. Activity calls are given as the source filed them. Unless noted, the call rests on the fitted dose curve; in most records, active means well fitted curve in the direction sought with a large enough effect in the repeat runs; inconclusive means weak or mixed curves; inactive means no such curve, though single readings can be large; an effect the other way counts as inactive or inconclusive.
# Tests used:
# [1] = qHTS assay to identify aromatase inhibitors - cell viability counter screen (AID 743084);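 further: cells stimulated with testosterone during compound exposure; nearly all actives have a fitted effect of over 55% in size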
# [2] = molecular target: Aryl hydrocarbon receptor (Homo sapiens) (UniProt P35869); experiment: qHTS assay to identify small molecule that activate the aryl hydrocarbon receptor (AhR) signaling pathway (AID 743085); further: nearly all actives have a fitted effect of over 15% in size; further: potency means the concentration at half of the fitted maximal effect;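 on activation: HG2L7.5c1 human HepG2 liver cells with stably integrated DRE-driven firefly reporter; series mostly up to about 70 µM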
# Summary of the method: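 Luminescence read-out: ONE-Glo reagent, 30 min at room temperature, in HG2L7.5c1 HepG2 reporter cells treated 24 h at 37C. Viability was measured beforehand by CellTiter-Fluor fluorescence after 30 min at 37C.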
# [3] = qHTS assay to identify small molecule antagonists of the peroxisome proliferator-activated receptor gamma (PPARg) signaling pathway - cell viability counter screen (AID 743194); further: nearly all actives have a fitted effect of over 55% in size
# Summary of the method: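 PPARg-UAS-bla HEK293H cells were plated, rested 5 h at 37 C, then treated with compounds plus rosiglitazone (50 nM final) for 17 h at 37 C; viability was then read by CellTiter-Glo luminescence after 30 min at room temperature.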
# [4] = qHTS assay for small molecule agonists of the antioxidant response element (ARE) signaling pathway (AID 743202; active means well fitted activation curve with a large enough effect in the signal ratio in the repeat runs, not every such curve was filed as active; the % refers to the signal ratio)
# Summary of the method: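 Following a 16 h, 37 C exposure of reporter HepG2 cells (ARE-driven beta-lactamase, 2,000 cells/well) to compounds, FRET substrate was applied for 2 h at room temperature and fluorescence intensity recorded.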
# [5] = qHTS assay for small molecule agonists of the antioxidant response element (ARE) signaling pathway - cell viability counter screen (AID 743203; calls by dose curve; further: nearly all actives have a fitted effect of over 55% in size)
# Summary of the method: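 Parallel cytotoxicity read-out for the ARE-bla screen: HepG2 reporter cells, 16 hrs with compounds, then CellTiter-Glo luminescence.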
# [6] = qHTS assay for small molecule activators of the heat shock response signaling pathway - cell viability counter screen (AID 743209); further: nearly all actives have a fitted effect of over 50% in size
# Summary of the method: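 To flag cytotoxic compounds, HSE-bla HeLa cells plated at 1500 cells/well were dosed for 5 h at 37 C, followed by the reporter FRET read and then CellTiter-Glo, with luminescence recorded 30 min after reagent addition.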
# [7] = qHTS assay for small molecule activators of the heat shock response signaling pathway (AID 743210; active means well fitted activation curve with a large enough effect in the signal ratio in the repeat runs, with a control signal flat, not every such curve was filed as active; the % refers to the signal ratio; further: potency means the concentration at half of the fitted maximal effect; on activation: series mostly up to about 63 µM)
# Summary of the method: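 Heat shock element–beta-lactamase HeLa reporter cells; qHTS with compounds for 5 h at 37 C; detection by FRET substrate fluorescence after 2.5 h at RT.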
# [8] = qHTS assay to identify small molecule agonists of the peroxisome proliferator-activated receptor delta (PPARd) signaling pathway - cell viability counter screen (AID 743211); further: nearly all actives have a fitted effect of over 55% in size
# Summary of the method: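 Read-out: CellTiter-Glo luminescence, 30 min RT, measured in the same wells as the beta-lactamase reporter. Cells: GeneBLAzer PPAR delta UAS-bla HEK293H, 3000 cells/well, compound exposure 17 h at 37C.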
# [9] = molecular target: Peroxisome proliferator-activated receptor delta (Homo sapiens) (UniProt Q03181); experiment: qHTS assay to identify small molecule agonists of the peroxisome proliferator-activated receptor delta (PPARd) signaling pathway (AID 743212; calls by dose curve)
# Summary of the method: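 Beta-lactamase reporter read by fluorescence (LiveBLAzer B/G FRET, 2 h, room temperature). Test agents, in DMSO, incubated at 37 C with PPARd-bla HEK293H cells.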
# [10] = qHTS assay to identify small molecule antagonists of the peroxisome proliferator-activated receptor delta (PPARd) signaling pathway - cell viability counter screen (AID 743213); further: nearly all actives have a fitted effect of over 50% in size
# Summary of the method: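 CellTiter-Glo was added to PPARd-bla HEK293H wells following 17 h compound treatment in the presence of 300 nM L165041. Luminescence was recorded after 30 min at room temperature.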
# [11] = molecular target: Peroxisome proliferator-activated receptor delta (Homo sapiens) (UniProt Q03181); experiment: qHTS assay to identify small molecule antagonists of the peroxisome proliferator-activated receptor delta (PPARd) signaling pathway (AID 743215; active means well fitted inhibition curve with a large enough effect in the signal ratio in the repeat runs, not every such curve was filed as active; the % refers to the signal ratio;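 further: cells stimulated with agonist L165041 at 300 nM final during compound exposure; series mostly up to about 62 µM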)
# Summary of the method: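 Screen format: qHTS, antagonist mode. HEK293H PPARd-bla cells received compound and 300 nM L165041 (final), 17 h, 37 C. Beta-lactamase detected via FRET substrate fluorescence, 2 h, room temperature.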
# [12] = qHTS assay to identify small molecule agonists of the farnesoid-X-receptor (FXR) signaling pathway - cell viability counter screen (AID 743218); further: nearly all actives have a fitted effect of over 45% in size
# Summary of the method: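 Same-well cytotoxicity check on FXR-UAS-bla HEK 293T cells: 5 h attachment, 16 h compound at 37 C, CellTiter-Glo luminescence read at room temperature after 30 min.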
# [13] = qHTS assay to identify small molecule antagonists of the farnesoid-X-receptor (FXR) signaling pathway - cell viability counter screen (AID 743221; active means well fitted cell-killing curve with a large enough effect in the repeat runs, not every such curve was filed as active; further: nearly all actives have a fitted effect of over 50% in size)
# Summary of the method: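 HEK 293T FXR-bla cells, 5 h pre-incubation; compound + CDCA 50 uM final, 16 h, 37 C; beta-lactamase FRET read first, then CellTiter-Glo luminescence, 30 min RT.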
# [14] = molecular target: Vitamin D3 receptor (Homo sapiens) (UniProt P11473); experiment: qHTS assay to identify small molecule agonists of the vitamin D receptor (VDR) signaling pathway (AID 743222; calls by dose curve)
# Summary of the method: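 Using LiveBLAzer B/G FRET detection, agonism was scored in VDR-bla cells exposed overnight (16 h, 37C) to DMSO-dissolved compounds; substrate incubation was 2 h at room temperature.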
# [15] = molecular target: Vitamin D3 receptor (Homo sapiens) (UniProt P11473); experiment: qHTS assay to identify small molecule antagonists of the vitamin D receptor (VDR) signaling pathway (AID 743223; active means well fitted inhibition curve with a large enough effect in the signal ratio in the repeat runs, not every such curve was filed as active; the % refers to the signal ratio)
# Summary of the method: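 Beta-lactamase reporter read-out: FRET substrate fluorescence after 2 h at room temperature, following 16 h exposure of VDR-bla cells to test compound plus 3 nM (final) 1alpha,25-dihydroxyvitamin D3 agonist at 37C.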
# [16] = molecular target: Bile acid receptor (Homo sapiens) (UniProt Q96RI1); experiment: qHTS assay to identify small molecule antagonists of the farnesoid-X-receptor (FXR) signaling pathway (AID 743217; active means well fitted inhibition curve with a large enough effect in the signal ratio in the repeat runs, not every such curve was filed as active; the % refers to the signal ratio)
# Summary of the method: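 Quantitative HTS, beta-lactamase reporter format: FXR-UAS-bla HEK 293T cells co-treated 16 h at 37 °C with compounds and 50 uM final chenodeoxycholic acid, then read by B/G FRET fluorescence.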
# [17] = molecular target: Bile acid receptor (Homo sapiens) (UniProt Q96RI1); experiment: qHTS assay to identify small molecule agonists of the farnesoid-X-receptor (FXR) signaling pathway (AID 743220; active means well fitted activation curve with a large enough effect in the signal ratio in the repeat runs, not every such curve was filed as active; the % refers to the signal ratio)
# Summary of the method: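 FXR-UAS-bla HEK 293T cells carrying a UAS-driven beta-lactamase reporter were plated for 5 h at 37C/5% CO2, then exposed to DMSO-dissolved Tox21 10K compounds for 16 h at 37C. A LiveBLAzer B/G FRET substrate was loaded for 2 h at room temperature before fluorescence reading.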
# [18] = molecular target: Peroxisome proliferator-activated receptor gamma (Homo sapiens) (UniProt P37231); experiment: qHTS assay to identify small molecule agonists of the peroxisome proliferator-activated receptor gamma (PPARg) signaling pathway (AID 743094; active means well fitted activation curve with a large enough effect in the signal ratio in the repeat runs, not every such curve was filed as active; the % refers to the signal ratio)
# Summary of the method: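 Fluorescence-based beta-lactamase readout in HEK293H PPARg UAS-bla cells after 17 h compound exposure (37C) and 1 h B/G FRET substrate incubation at room temperature.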
# [19] = molecular target: Peroxisome proliferator-activated receptor gamma (Homo sapiens) (UniProt P37231); experiment: qHTS assay to identify small molecule antagonists of the peroxisome proliferator-activated receptor gamma (PPARg) signaling pathway (AID 743191; calls by dose curve; further: nearly all actives have a fitted effect of over 30% in size; further: potency means the concentration at half of the fitted maximal effect)
# Summary of the method: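 GeneBLAzer PPARg UAS-bla HEK293H cells carrying a UAS-driven beta-lactamase reporter were plated at 3000 cells/well, preincubated 5 h at 37C, then given compound for 17 h at 37C; LiveBLAzer B/G FRET substrate was read after 1 h at room temperature.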
# [20] = qHTS assay to identify small molecule that activate the aryl hydrocarbon receptor (AhR) signaling pathway - cell viability counter screen (AID 743086);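 further: HepG2 liver cells carrying the AhR DRE luciferase reporter; series mostly up to about 70 µM; nearly all actives have a fitted effect of over 45% in size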
# Summary of the method: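 HepG2-AhR-luc (HG2L7.5c1) cells, 4000/well, were preincubated 5 h at 37C, exposed to compound in qHTS format for 24 hr at 37C, then given CellTiter-Fluor for 30 min; viability was read as fluorescence in the reporter wells.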
# Chain of Aryl hydrocarbon receptor (Homo sapiens) (P35869 whole entry, looked up): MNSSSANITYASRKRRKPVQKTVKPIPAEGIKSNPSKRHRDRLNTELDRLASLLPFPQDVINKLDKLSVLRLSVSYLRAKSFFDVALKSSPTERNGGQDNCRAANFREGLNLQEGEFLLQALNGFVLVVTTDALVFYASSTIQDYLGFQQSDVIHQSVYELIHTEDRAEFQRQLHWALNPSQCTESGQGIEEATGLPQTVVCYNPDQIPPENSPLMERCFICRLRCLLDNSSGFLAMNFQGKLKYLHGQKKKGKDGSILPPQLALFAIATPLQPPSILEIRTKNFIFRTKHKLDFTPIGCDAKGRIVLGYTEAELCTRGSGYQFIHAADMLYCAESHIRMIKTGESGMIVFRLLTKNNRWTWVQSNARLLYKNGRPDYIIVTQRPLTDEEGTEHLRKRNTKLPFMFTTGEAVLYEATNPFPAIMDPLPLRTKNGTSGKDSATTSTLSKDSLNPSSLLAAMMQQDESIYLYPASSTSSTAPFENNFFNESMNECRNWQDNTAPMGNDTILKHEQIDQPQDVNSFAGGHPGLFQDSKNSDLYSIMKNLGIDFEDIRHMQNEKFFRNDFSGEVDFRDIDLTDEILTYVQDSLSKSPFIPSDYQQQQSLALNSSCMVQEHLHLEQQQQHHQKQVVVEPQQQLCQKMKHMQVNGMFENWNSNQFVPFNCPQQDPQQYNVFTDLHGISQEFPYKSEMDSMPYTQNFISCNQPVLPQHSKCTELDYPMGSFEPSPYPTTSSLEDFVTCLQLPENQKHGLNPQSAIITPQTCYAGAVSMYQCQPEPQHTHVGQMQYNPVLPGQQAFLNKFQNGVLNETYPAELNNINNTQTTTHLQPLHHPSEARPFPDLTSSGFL
# Chain of Peroxisome proliferator-activated receptor delta (Homo sapiens) (Q03181 whole entry, looked up): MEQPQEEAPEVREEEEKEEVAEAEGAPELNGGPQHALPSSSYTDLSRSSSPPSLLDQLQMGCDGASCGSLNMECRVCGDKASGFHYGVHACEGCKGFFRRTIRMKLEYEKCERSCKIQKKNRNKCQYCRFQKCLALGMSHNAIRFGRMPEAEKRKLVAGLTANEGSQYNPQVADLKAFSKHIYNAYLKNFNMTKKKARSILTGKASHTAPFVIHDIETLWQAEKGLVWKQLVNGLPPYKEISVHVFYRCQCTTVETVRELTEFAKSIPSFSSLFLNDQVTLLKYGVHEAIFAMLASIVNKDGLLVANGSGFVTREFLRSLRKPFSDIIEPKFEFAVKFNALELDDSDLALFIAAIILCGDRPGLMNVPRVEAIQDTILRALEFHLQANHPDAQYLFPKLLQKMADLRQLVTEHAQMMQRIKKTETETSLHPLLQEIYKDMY
# Chain of Vitamin D3 receptor (Homo sapiens) (P11473 whole entry, looked up): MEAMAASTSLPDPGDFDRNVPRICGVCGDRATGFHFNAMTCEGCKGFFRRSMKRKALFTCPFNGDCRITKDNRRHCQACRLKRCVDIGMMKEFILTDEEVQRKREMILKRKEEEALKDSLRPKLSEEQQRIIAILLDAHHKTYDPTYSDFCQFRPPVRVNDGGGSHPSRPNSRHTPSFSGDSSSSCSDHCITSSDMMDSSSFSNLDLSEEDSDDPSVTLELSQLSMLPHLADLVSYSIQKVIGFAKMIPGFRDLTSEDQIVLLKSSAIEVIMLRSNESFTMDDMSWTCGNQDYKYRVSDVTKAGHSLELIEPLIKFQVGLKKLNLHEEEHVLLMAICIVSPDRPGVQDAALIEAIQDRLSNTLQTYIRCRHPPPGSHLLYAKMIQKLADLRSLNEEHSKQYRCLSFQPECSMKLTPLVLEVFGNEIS
# Chain of Bile acid receptor (Homo sapiens) (Q96RI1 whole entry, looked up): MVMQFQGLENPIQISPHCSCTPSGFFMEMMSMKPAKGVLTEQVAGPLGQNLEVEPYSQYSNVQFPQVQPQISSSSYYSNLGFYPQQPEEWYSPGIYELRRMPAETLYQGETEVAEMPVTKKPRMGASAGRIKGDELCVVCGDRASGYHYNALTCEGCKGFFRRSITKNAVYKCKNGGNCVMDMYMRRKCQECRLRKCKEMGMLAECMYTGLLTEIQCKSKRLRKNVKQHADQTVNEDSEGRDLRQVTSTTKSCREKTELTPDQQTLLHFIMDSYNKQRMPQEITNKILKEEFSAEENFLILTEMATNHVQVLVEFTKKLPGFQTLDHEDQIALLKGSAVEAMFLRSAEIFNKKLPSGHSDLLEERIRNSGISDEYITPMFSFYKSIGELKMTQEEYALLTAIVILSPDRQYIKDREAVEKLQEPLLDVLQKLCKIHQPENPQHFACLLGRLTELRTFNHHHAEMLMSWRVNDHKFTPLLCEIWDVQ
# Chain of Peroxisome proliferator-activated receptor gamma (Homo sapiens) (P37231 whole entry, looked up): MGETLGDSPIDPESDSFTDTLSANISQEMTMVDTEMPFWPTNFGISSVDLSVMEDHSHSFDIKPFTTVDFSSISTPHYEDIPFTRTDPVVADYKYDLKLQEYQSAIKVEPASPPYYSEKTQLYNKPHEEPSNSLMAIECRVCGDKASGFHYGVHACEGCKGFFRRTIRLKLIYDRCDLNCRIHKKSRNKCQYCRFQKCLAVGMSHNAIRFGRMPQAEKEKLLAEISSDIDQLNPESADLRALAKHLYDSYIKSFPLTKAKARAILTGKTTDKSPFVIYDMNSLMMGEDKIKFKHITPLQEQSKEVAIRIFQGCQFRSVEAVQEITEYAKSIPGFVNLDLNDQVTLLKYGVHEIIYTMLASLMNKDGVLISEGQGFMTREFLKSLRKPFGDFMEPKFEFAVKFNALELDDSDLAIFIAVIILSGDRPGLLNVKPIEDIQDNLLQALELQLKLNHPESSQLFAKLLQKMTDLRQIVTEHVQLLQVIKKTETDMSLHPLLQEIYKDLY
Structure (SMILES),Potency [1],Potency [2],outcome [3],Potency [4],Potency [5],Potency [6],Potency [7],Potency [8],outcome [9],outcome [10],outcome [11],Potency [12],Potency [13],outcome [14],outcome [15],outcome [16],outcome [17],outcome [18],Potency [19],outcome [20]
Sc1ccccc1,inactive,inactive,inactive,inactive,inactive,inactive,44.3 µM (active) and inactive,inactive,inactive,inactive,inactive,inactive,inactive,inactive,inactive,–,–,–,–,–
OCCCCO,inactive,inactive,inactive,inactive,inactive,inactive,inactive,inactive,–,inactive,–,inactive,inactive,inactive,inactive,inactive,inactive,–,–,–
N#Cc1ccccn1,inactive,inactive,inactive,inactive,inactive,inactive,–,inactive,–,inactive,–,inactive,inactive,–,–,–,–,inactive,inactive,–
Nc1cccc(Cl)c1,inactive,–,inactive,inactive,inactive,inactive,–,inactive,inactive,inactive,inactive,inactive,inactive,inactive,inactive,inactive,inactive,inactive,inactive,inactive
C=CC(=O)OCCCCCC(C)C,inactive,inactive,inactive,inactive,inactive,inactive,inactive,inactive,inactive,inactive,inactive,inactive,inactive,inactive,inactive,inactive,inactive,inactive,–,–
COc1cc(-c2ccc(N)c(OC)c2)ccc1N,inactive,–,inactive,–,inactive,inactive,inactive,inactive,inactive,inactive,inactive,inactive,inactive,inactive,inactive,–,–,inactive,inactive and 33.1 µM (active),–
CCOc1ccc(N)cc1,inactive,48.7 µM (active) and inactive,inactive,–,inactive,inactive,inactive,inactive,inactive,inactive,inactive,inactive,inactive,inactive,inactive,inactive,inactive,–,–,–
C=CC(=O)OCC(CC)CCCC (configuration not stated),inactive,inactive,inactive,inactive,inactive,inactive,inactive,inactive,–,inactive,–,inactive,inactive,inactive,–,–,–,–,–,–
Nc1ccc([As](=O)(O)O)cc1,inactive,–,inactive,inactive,inactive,inactive,inactive,inactive,inactive,inactive,inactive,inactive,inactive,inactive,–,–,–,inactive,inactive,inactive
CNc1cnn(-c2cccc(C(F)(F)F)c2)c(=O)c1Cl,inactive,27.3 µM (active),inactive,–,inactive,inactive,inactive,inactive,inactive,inactive,inactive,inactive,inactive,inactive,inactive,inactive,inactive,inactive,inactive,–
O=[N+]([O-])c1ccc(Cl)cc1,inactive,inactive,inactive,inactive,inactive,inactive,inactive,inactive,–,inactive,–,inactive,inactive,inactive,inactive,–,–,–,–,–
CC[N+](=O)[O-],inactive,inactive,inactive,inactive,inactive,inactive,inactive,inactive,inactive,inactive,inactive,inactive,inactive,inactive,inactive,–,–,inactive,–,–
CNC(=O)O/N=C/C(C)(C)SC,inactive,inactive,inactive,inactive,inactive,inactive,–,inactive,inactive,–,inactive,inactive,inactive,–,–,inactive,inactive,inactive,inactive,–
CC(C)(C)C(=O)CCl,inactive,–,inactive,inactive,inactive,inactive,inactive,inactive,inactive,inactive,inactive,inactive,inactive,inactive,inactive,–,–,inactive,inactive,–
NNc1ccccc1,inactive,–,inactive,inactive,inactive,inactive,inactive,inactive,–,inactive,–,inactive,inactive,–,–,–,–,inactive,13.8 µM (active) and inactive,inactive
CCCCCCCCCCCCCCCCCC(=O)O,inactive,–,inactive,inactive,inactive,inactive,–,inactive,–,inactive,–,inactive,inactive,–,–,–,–,–,–,–
C=CC#N,inactive,inactive,inactive,inactive,inactive,inactive,inactive,inactive,–,inactive,–,inactive,inactive,inactive,inactive,–,–,inactive,inactive,–
